Inconclusive results are not listed. Activity calls are given as the source filed them.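 Rule for the calls, unless noted: active = normalized viability below 100% at a tested concentration; inactive = the rest.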
Columns and labels:
[1] = viability loss in pontine glioma line – cell-based, SU-DIPG-XVII, MIPE5.0, CellTiter-Glo, qHTS, dose response (AID 1347060; cut-off not given, nearly all actives have AC50 up to about 26 µM;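 for AC50: cells exposed to compound for 48 hours before viability readout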); conditions: CellTiter-Glo ATP luminescence
[2] = viability loss in pontine glioma line – cell-based, JHH-DIPG-1, MIPE4.0, CellTiter-Glo, qHTS, dose response (AID 1347062; cut-off not given, nearly all actives have AC50 up to about 27 µM;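 for AC50: cells exposed to compound for two days before readout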); conditions: JHH-DIPG-1 viability, CellTiter-Glo ATP luminescence
[3] = viability loss in pontine glioma line – cell-based, SU-DIPG-XXV, MIPE5.0, CellTiter-Glo, qHTS, dose response (AID 1347065; cut-off not given, nearly all actives have AC50 up to about 26 µM;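 note: cells exposed to compound for 48 hours before ATP readout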); conditions: CellTiter-Glo ATP luminescence
[4] = growth inhibition of DIPG cells – cell-based, MIPE4.0 library, CellTiter-Glo luminescence, qHTS (AID 1347066; cut-off not given, nearly all actives have AC50 up to about 30 µM;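 note: cells exposed to compound for 48 hours before readout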); conditions: SU-DIPG-VI viability, CellTiter-Glo ATP luminescence
[5] = viability loss with induced miR-34 in A549 – imaging, A549 dox-inducible miR-34, nuclei and caspase counts, primary screen (AID 1347080;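 active = compounds whose cell count with miR-34 switched on is under 0.7 times the count with it off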); conditions: A549 miR-34 inducible, Hoechst nuclei count, 48 h
[6] = compounds altering HSF1 focus formation in cells – imaging, Selleck Cancer Library (AID 1347162; in the data active = plate-normalised HSF1 focus index below about 0.46); conditions: human cells, HSF1 nuclear foci imaging, at 10 µM; SSMD: measured here: HSF1 foci SSMD mean; cell count: measured here: cell number; plate-normalised HSF1 focus index: stronger effect = lower value
[7] = MELAS cybrid and Rieske KO viability enhancers – cell-based, MELAS cybrids, Rieske KO mouse fibroblasts, CellTiter-Glo, primary screen (AID 1508586;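 active = mean z-score across replicates of 1.96 or higher in either the MELAS or the Rieske mutant cell line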;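 note: z relative to plate mean and SD of compound and empty wells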); conditions: low glucose
[8] = drug combination growth inhibition, ovarian cancer – cell-based, oncology-focused library, rucaparib conditional, profiling panel (AID 1508598); conditions: patient-derived ovarian cancer cells, CellTiter-Glo viability, 144 h, stronger effect = lower value
[9] = P. berghei load reduction in hepatocytes – cell-based, HepG2, luciferase luminescence, HepG2 viability, primary screen (AID 624349; in the data active = parasite load remaining mostly below about 12%, no sharp cut-off; inactive = mostly above about 10%;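 note: 100% = mean of DMSO negative control wells on the same plate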); conditions: P. berghei liver stage in HepG2, luciferase luminescence, concentration not given here; parasite load remaining: stronger effect = lower value; viability: measured here: HepG2 viability without parasites
[10] = viability loss in pontine glioma line – cell-based, SU-DIPG-XIII, MIPE5.0, CellTiter-Glo, qHTS, dose response (AID 1347064; cut-off not given, nearly all actives have AC50 up to about 23 µM;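 for AC50: cells exposed to compound for 48 hours before the viability read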); conditions: CellTiter-Glo ATP luminescence
[11] = JHH-DIPG-1 glioma cell viability, MIPE5.0 library, CellTiter-Glo luminescence, qHTS (AID 1347067; cut-off not given, nearly all actives have AC50 up to about 26 µM;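 note: cells exposed to compound for 48 hours before readout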); conditions: JHH-DIPG-1 glioma viability, CellTiter-Glo ATP luminescence
[12] = growth inhibition of DIPG cells – cell-based, MIPE5.0 library, qHTS (AID 1347068; cut-off not given, nearly all actives have IC50 up to about 30 µM;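 for IC50: cells exposed to compound for 48 hours before viability readout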); conditions: SU-DIPG-XXV viability
[13] = stronger effect = lower value, cell number ratio, induced over uninduced
[14] = measured here: relative caspase fold change +Dox/-Dox
[15] = measured here: total cells with miR-34 induction, stronger effect = lower value
[16] = measured here: total cells without miR-34 induction
[17] = MELAS cybrid survival, CellTiter-Glo 48 h, stronger effect = higher value
[18] = Rieske KO mouse fibroblast survival, CellTiter-Glo 72 h
[19] = at 0.000305 µM, OCI-C5x cells, with rucaparib 10 µM, 100% = cells with rucaparib alone
[20] = at 0.000305 µM, OCI-C5x cells, without rucaparib
[21] = at 0.000305 µM, OCI-P5x cells, with rucaparib 20 µM, 100% = cells with rucaparib alone
[22] = at 0.000305 µM, OCI-P5x cells, without rucaparib
[23] = at 0.00122 µM, OCI-C5x cells, with rucaparib 10 µM, 100% = cells with rucaparib alone
[24] = at 0.00122 µM, OCI-C5x cells, without rucaparib
[25] = at 0.00122 µM, OCI-P5x cells, with rucaparib 20 µM, 100% = cells with rucaparib alone
[26] = at 0.00122 µM, OCI-P5x cells, without rucaparib
[27] = at 0.00488 µM, OCI-C5x cells, with rucaparib 10 µM, 100% = cells with rucaparib alone
[28] = at 0.00488 µM, OCI-C5x cells, without rucaparib
[29] = at 0.00488 µM, OCI-P5x cells, with rucaparib 20 µM, 100% = cells with rucaparib alone
[30] = at 0.00488 µM, OCI-P5x cells, without rucaparib
[31] = at 0.0195 µM, OCI-C5x cells, with rucaparib 10 µM, 100% = cells with rucaparib alone
[32] = at 0.0195 µM, OCI-C5x cells, without rucaparib
[33] = at 0.0195 µM, OCI-P5x cells, with rucaparib 20 µM, 100% = cells with rucaparib alone
[34] = at 0.0195 µM, OCI-P5x cells, without rucaparib
[35] = at 0.0781 µM, OCI-C5x cells, with rucaparib 10 µM, 100% = cells with rucaparib alone
[36] = at 0.0781 µM, OCI-C5x cells, without rucaparib
[37] = at 0.0781 µM, OCI-P5x cells, with rucaparib 20 µM, 100% = cells with rucaparib alone
[38] = at 0.0781 µM, OCI-P5x cells, without rucaparib
[39] = at 0.313 µM, OCI-C5x cells, with rucaparib 10 µM, 100% = cells with rucaparib alone
[40] = at 0.313 µM, OCI-C5x cells, without rucaparib
[41] = at 0.313 µM, OCI-P5x cells, with rucaparib 20 µM, 100% = cells with rucaparib alone
[42] = at 0.313 µM, OCI-P5x cells, without rucaparib
[43] = at 1.25 µM, OCI-C5x cells, with rucaparib 10 µM, 100% = cells with rucaparib alone
[44] = at 1.25 µM, OCI-C5x cells, without rucaparib
[45] = at 1.25 µM, OCI-P5x cells, with rucaparib 20 µM, 100% = cells with rucaparib alone
[46] = at 1.25 µM, OCI-P5x cells, without rucaparib
[47] = at 5 µM, OCI-C5x cells, with rucaparib 10 µM, 100% = cells with rucaparib alone
[48] = at 5 µM, OCI-C5x cells, without rucaparib
[49] = at 5 µM, OCI-P5x cells, with rucaparib 20 µM, 100% = cells with rucaparib alone
[50] = at 5 µM, OCI-P5x cells, without rucaparib

CCN(CCO)CCCOc1ccc2c(Nc3cc(CC(=O)Nc4cccc(F)c4)[nH]n3)ncnc2c1
0.586: z-score [7, 18]
2110: cell count [5, 15]
1.14: SSMD [6]
inactive: outcome [2] | outcome [4] | fold change [5, 13] 0.945 | plate-normalised HSF1 focus index [6] 1.04 | z-score [7, 17] -0.237 | viability [8, 19] 106% | viability [8, 20] 113% | viability [8, 21] 110% | viability [8, 22] 110% | viability [8, 23] 103% | viability [8, 24] 118% | viability [8, 25] 115% | viability [8, 26] 108% | viability [8, 27] 114% | viability [8, 28] 112% | viability [8, 29] 115% | viability [8, 30] 111% | viability [8, 31] 109% | viability [8, 33] 104% | viability [8, 34] 106% | viability [8, 37] 104% | viability [8, 47] 107%
2230: cell count [5, 16]
0.861: fold change [5, 14]
7480: cell count [6]
active: AC50 [1] 235 nM | AC50 [3] 148 nM | viability [8, 32] 91.6% | viability [8, 35] 81% | viability [8, 36] 77.3% | viability [8, 38] 80.5% | viability [8, 39] 65.1% | viability [8, 40] 80.3% | viability [8, 41] 82.3% | viability [8, 42] 65.3% | viability [8, 43] 83.4% | viability [8, 44] 83% | viability [8, 45] 86.7% | viability [8, 46] 62% | viability [8, 48] 95.3% | viability [8, 49] 83.1% | viability [8, 50] 58.7%

O=C(Nc1cc(Cl)cc2c1[nH]c1cnccc12)c1cccnc1
inactive: parasite load remaining [9] 33.8% | outcome [1] | outcome [2] | outcome [10] | outcome [3] | outcome [4] | outcome [11] | outcome [12]
87.1%: viability [9]

N#Cc1cc(NC(=O)Nc2nnc(-c3ccncc3)s2)ccc1-c1cn[nH]c1
active: AC50 [1] 372 nM
inactive: outcome [2] | outcome [10] | outcome [3] | outcome [4] | outcome [12]

CN[C@H]1CCc2cc(OC)c(OC)c(OC)c2-c2ccc(OC)c(=O)cc21
active: AC50 [1] 105 nM | AC50 [2] 14.8 nM | AC50 [10] 132 nM | AC50 [3] 166 nM | AC50 [11] 148 nM | IC50 [12] 148 nM

CC(=O)c1c(C)c2cnc(Nc3ccc(N4CCNCC4)cn3)nc2n(C2CCCC2)c1=O
active: AC50 [1] 23500 nM | AC50 [2] 29600 nM | AC50 [10] 20900 nM | AC50 [3] 18600 nM | AC50 [11] 20900 nM | viability [8, 20] 95.6% | viability [8, 21] 93.8% | viability [8, 22] 93.8% | viability [8, 25] 94.1% | viability [8, 26] 91.2% | viability [8, 29] 95.4% | viability [8, 33] 95% | viability [8, 34] 94.4% | viability [8, 37] 96.9% | viability [8, 41] 99.2% | viability [8, 42] 98.7% | viability [8, 45] 97.6% | viability [8, 46] 99.7% | viability [8, 50] 97.9%
-0.48: z-score [7, 18]
-9.93: SSMD [6]
1.36: fold change [5, 14]
5060: cell count [6]
3100: cell count [5, 15]
inactive: outcome [12] | fold change [5, 13] 0.86 | plate-normalised HSF1 focus index [6] 0.38 | z-score [7, 17] 0.0111 | viability [8, 19] 132% | viability [8, 23] 119% | viability [8, 24] 104% | viability [8, 27] 119% | viability [8, 28] 104% | viability [8, 30] 100% | viability [8, 31] 122% | viability [8, 32] 116% | viability [8, 35] 115% | viability [8, 36] 118% | viability [8, 38] 103% | viability [8, 39] 111% | viability [8, 40] 126% | viability [8, 43] 115% | viability [8, 44] 133% | viability [8, 47] 114% | viability [8, 48] 139% | viability [8, 49] 103%
3600: cell count [5, 16]
